From PubChem
This is a sample that favours compounds with a hit; in the whole collection about 2.4% have one here.
TDP1 inh: qHTS Assay for Inhibitors of Tyrosyl-DNA Phosphodiesterase (TDP1); recombinant TDP1, AlphaScreen DNA substrate cleavage; Tyrosyl-DNA phosphodiesterase 1 (Homo sapiens), Q9NUW8; Potency, µM (doses to about 130 µM), without a hit: top-dose activity change, negative = inhibition, usual class: inhibitors; 350,000 compounds, 0.28% hits; also: potency is read from the fitted curve at half-maximal effect; % is scaled to controls: 0 for no effect and ±100 for the full control effect; nearly all actives have a fitted effect of over 40% in size
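Recombinant E. coli-expressed Tdp1 (1 nM) preincubated with compound 15 min at RT, then 5'-biotin/3'-phosphotyrosine-FITC DNA substrate (15 nM) added for 5 min. AlphaScreen beads (10 ug/ml) added, 10 min RT; tyrosine-FITC cleavage read as signal loss.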
FEN1 inh: qHTS Assay for the Inhibitors of Human Flap endonuclease 1 (FEN1); P39748; Recombinant FEN1 flap cleavage, fluorescence, 15 min; Potency, µM (titrated, usually from 114 µM), inactives show top-dose activity change, negative = inhibition, hits mostly inhibitors; 390,000 compounds, 0.35% hits; AID 588795, 2011; also: potency is read from the fitted curve at half-maximal effect; % is scaled to controls: 0 for no effect and ±100 for the full control effect; nearly all actives have a fitted effect of over 65% in size
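Compounds are tested as a concentration series against 10 nM FEN1; after a 15 min room-temperature preincubation, 50 nM substrate starts cleavage, with plate reads at 0 and 15 min. Normalized responses are fitted by a Hill equation.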
Pol eta inh: qHTS for Inhibitors of Polymerase Eta | DNA polymerase eta (Homo sapiens), Q9Y253 | recombinant Pol eta, fluorescent DNA replication assay | Potency, µM (doses to about 114 µM), for the others: top-dose activity change, negative = inhibition, actives largely listed as inhibitors | 390,000 compounds, 1.2% hits | AID 588591, 2011; also: potency is read from the fitted curve at half-maximal effect; % is scaled to controls: 0 for no effect and ±100 for the full control effect
Target sequence (Q9Y253 whole entry, looked up): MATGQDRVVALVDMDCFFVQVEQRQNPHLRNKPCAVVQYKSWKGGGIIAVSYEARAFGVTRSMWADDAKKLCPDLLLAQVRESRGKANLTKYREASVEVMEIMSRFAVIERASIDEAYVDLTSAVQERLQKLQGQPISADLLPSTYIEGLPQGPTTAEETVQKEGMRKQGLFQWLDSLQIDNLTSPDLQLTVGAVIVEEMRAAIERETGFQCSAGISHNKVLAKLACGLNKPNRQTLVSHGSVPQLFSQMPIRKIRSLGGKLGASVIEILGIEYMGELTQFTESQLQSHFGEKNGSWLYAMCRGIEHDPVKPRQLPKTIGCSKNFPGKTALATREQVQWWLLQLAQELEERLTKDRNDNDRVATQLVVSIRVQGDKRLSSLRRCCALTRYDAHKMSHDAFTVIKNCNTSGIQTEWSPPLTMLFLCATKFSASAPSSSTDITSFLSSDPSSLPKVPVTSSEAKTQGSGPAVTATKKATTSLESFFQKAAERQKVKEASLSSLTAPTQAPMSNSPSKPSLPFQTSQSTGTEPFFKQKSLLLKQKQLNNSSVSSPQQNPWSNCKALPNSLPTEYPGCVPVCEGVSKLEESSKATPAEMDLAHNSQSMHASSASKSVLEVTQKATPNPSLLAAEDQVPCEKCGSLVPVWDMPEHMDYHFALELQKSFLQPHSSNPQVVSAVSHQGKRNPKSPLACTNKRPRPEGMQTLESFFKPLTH
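Pol eta at 10 nM preincubated with compounds 15 min at room temperature; reaction started with fluorescent substrate (50 nM final) and read kinetically at 0 and 10 min.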
POLB inh: qHTS Assay for Inhibitors of DNA Polymerase Beta. P06746. Pol beta primer extension/strand displacement, fluorescence kinetic. Potency, µM (top dose mostly 114 µM), for the others: top-dose activity change, negative = inhibition, usual class: inhibitors. 340,000 compounds, 1.3% hits. AID 485314, 2010; also: potency is read from the fitted curve at half-maximal effect; % is scaled to controls: 0 for no effect and ±100 for the full control effect
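Values derive from four-parameter Hill fits of normalized kinetic data: reads at 0 and 10 min following addition of 50 nM substrate to 10 nM Pol beta preincubated 15 min with compound.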
POLK inh: qHTS for Inhibitors of Polymerase Kappa | purified Pol kappa, fluorescent DNA synthesis assay, 10 min | 400,000 compounds, 0.53% hits | AID 588579, 2011 | DNA polymerase kappa (Homo sapiens), Q9UBT6 | Potency, µM (top dose mostly 107 µM), without a hit: top-dose activity, negative = inhibition, usual class: inhibitors; also: potency is read from the fitted curve at half-maximal effect; % is scaled to controls: 0 for no effect and ±100 for the full control effect
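Activity was followed as the change in fluorescence between reads at 0 and 10 min after starting the reaction with 50 nM substrate. Beforehand, 10 nM polymerase had been preincubated with compound for 15 min at room temperature.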
Pol iota inh: qHTS for Inhibitors of Polymerase Iota. DNA polymerase iota (Homo sapiens), Q9UNA4. Pol iota fluorescent replication assay, 10 min. Potency, µM (titrated, usually from 115 µM), without a hit: at the top dose activity, negative = inhibition, most hits filed as inhibitors. 390,000 compounds, 1% hits; also: potency is read from the fitted curve at half-maximal effect
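Fluorescent replication assay read twice, at 0 min and 10 min after adding 50 nM (final) substrate. Enzyme (10 nM) and compounds were first incubated 15 min at room temperature; enzyme-free buffer wells were negative controls.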
BAZ2B inh: qHTS Assay for Inhibitors of BAZ2B: Hit Validation | shares compounds with POLK inh | AlphaScreen BAZ2B / biotin-H3K14Ac peptide displacement | Potency, µM, actives largely listed as inhibitors | 25 compounds, 100% hits; calls by dose curve
BAZ2B bead ctr: qHTS Assay for Inhibitors of BAZ2B: Hit Validation in AlphaScreen Counterscreen; shares compounds with POLK inh; AlphaScreen biotin-His6 peptide bead counterscreen, signal decrease; Potency, µM (series often up to 57.1 µM), inactives show at the top dose activity change, negative = inhibition, hits mostly inhibitors; 25 tested, under 10 active; AID 588859, 2011;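 active = clear concentration-dependent signal drop in the bead assay lacking the target, so a primary-screen artifact; inconclusive = weak, partial or single-dose response; inactive = no response, so a real primary hit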
PGK validate: qHTS for inhibitors of Phosphogylcerate Kinase: Hit Validation Screen | Potency, µM (highest dose often 57.5 µM), without a hit: top-dose activity change, negative = inhibition, usual class: inhibitors | 500 compounds, 79% hits | shares compounds with POLK inh | TbPGK coupled GAPDH assay, Kinase-Glo luminescence; also: potency is read from the fitted curve at half-maximal effect; % is scaled to controls: 0 for no effect and ±100 for the full control effect; nearly all actives have a fitted effect of over 65% in size
An asterisk follows results filed as active; ? = inconclusive; . = no result given; [ ] = dose if it differs, or a comment. Unless noted, calls follow the shape of the dose curve; as a rule, active = well fitted curve in the direction sought with a large enough effect; inconclusive = small, poorly fitted or top-dose-only effect, or another doubt; inactive = no such curve, though single readings can be large; an effect the other way counts as inactive or inconclusive.

SMILES	TDP1 inh	FEN1 inh	Pol eta inh	POLB inh	POLK inh	Pol iota inh	others
O=C(O)c1cccc2c1NC(C(=O)O)C1CC(Sc3ccccc3[N+](=O)[O-])C(Cl)C21 (stereo not drawn)	.	45µM*	3.2µM*	2.8µM*	8.9µM*	4µM*	PGK validate=13µM*
O=C(O)c1ccc(-n2c(O)c(/C=C3\C=Nc4ccccc43)c(=O)[nH]c2=O)cc1	.	?	50µM*	-13%	-5%	?
COc1cccc(N2C(=O)NC(=O)/C(=C/c3ccc4c(c3)Cc3ccccc3-4)C2=O)c1	-14%	?	1%	-20%	-17%	?
Cc1cc(/C=C2\C(=O)NC(=O)N(c3ccc(Br)cc3)C2=O)c(C)n1C	3%	-7%	-15%	-24%	-16%	?
O=C(NN=Cc1ccc(N(CCCl)CCCl)cc1)c1cc(=O)[nH]c(=O)[nH]1	.	6%	-16%	.	6%	?
O=c1c2ccccc2nc(/C=C/c2ccc(O)cc2)n1-c1cccc(O)c1	?	?	56µM*	4µM*	?	25µM*
O=C1NC(=S)NC(=O)C1=Cc1ccc2c(c1)CCN2CCCCl	.	?	2µM*	?	10µM*	?	PGK validate=2.3µM*
CC[C@@H]1/C=C/C=C/C[C@H](C)[C@@H](O)[C@](C)(O)C(=O)[C@H](C)[C@@H](O)[C@H](C)C(=O)[C@H](C)[C@@H](O)[C@H](C)/C=C/C(=O)O[C@H]2[C@@H](C)[C@@H](CC1)O[C@@]1(CC[C@@H](C)[C@@H](C[C@H](C)O)O1)[C@@H]2C	13%	.	.	.	-13%[19.4 µM]	.
O=c1[nH]c(=O)n(Cc2ccccc2Cl)c(O)c1/C=C1/C=CC=N1	3%	-17%	?	?	?	45µM*
COc1cccc(-n2c(/C=C/c3ccc(O)c(O)c3)nc3ccccc3c2=O)c1	-6%	?	28µM*	8.9µM*	-43%	22µM*
CC(C)=CCCC1(C)C=Cc2c(O)c3c(c(CC=C(C)C)c2O1)OC12C(=CC4CC1C(C)(C)OC2(C/C=C(/C)C(=O)O)C4O)C3=O (stereo not drawn)	12%[56.1 µM]	.	.	.	25µM*	.
CCCNC(=O)c1ccc2c(=O)n3c(-c4ccc(C)cc4)csc3nc2c1	4%	?	4%	-5%	-14%	?	BAZ2B inh=4.5*;BAZ2B bead ctr=13µM*
C[n+]1cc(P(=S)(c2ccccc2)c2ccccc2)n2ccccc21	0%	.	.	.	.	.
CCOP(=S)(OCC)Oc1ccc(Cl)cc1Cl	?	.	.	.	11%[60.1 µM]	.
Cc1cccc2c3c(ccc12)C1=C(C(=O)C3=O)[C@@H](C)CO1	18%	.	.	.	?	.
CC(CCC(=O)O)C1CCC2C3CC[C@H]4CC(O)CC[C@@]4(C)C3CC[C@@]12C (stereo partly drawn)	-5%[56.1 µM]	.	.	.	-10%[60.1 µM]	.
